Measured values: PubChem BioAssay AID1259309 (ICCB-Longwood Screening Facility, Harvard Medical School, 2017)
Several values for one entry are separate records, joined by “and”; a condition that tells them apart may be missing. Equal values may be shown once. The campaign covered roughly 330,000 compounds. About 1,800 (0.55%) were called active. What follows is part of a selection rich in actives, with near analogues and random picks from the rest. A number with no mark means an inactive call. Rule as the data show it: active = growth inhibition above about 68%; inactive = the rest.

Experiment: growth inhibition of ugtP-null S. aureus, primary screen, RN4220 ugtP deletion, OD600 (AID 1259309);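 also: plate controls were untreated wells for no effect and antibiotic for full effect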
Conditions: 16 h, hits give high values
`CCC(=O)Nc1cccc(C2=NOC3(C2)CC(C(N)=O)N(C(=O)COc2ccc(Cl)cc2)C3)c1` (stereo not drawn) showed a growth inhibition of 3.89%.
In the case of `OCCNc1nc(Nc2ccc(Cl)c(Cl)c2)nc2ccccc12`, the growth inhibition is reported as -40.3%.
`NC(=O)C(=O)NN=Cc1cccc(C(F)(F)F)c1` showed a growth inhibition of 6.69%.
`O=C(NC1CC(=NO)c2cc3c(cc21)OCO3)C(F)(F)F` (stereo not drawn) showed a growth inhibition of 3.72%.
For `COc1cccc(C=NNc2ncnc3c2ncn3Cc2ccccc2)c1O`, the growth inhibition was 2.15%.
Work on `CC[C@@]12C(=O)N(c3cccc(F)c3)C(=O)N1C(c1ccc(Br)cc1)C1C(=O)N(C(C)(C)C)C(=O)C12` (stereo partly drawn) yielded a growth inhibition of -3.27%.
In the case of `COc1cc(NS(=O)(=O)c2ccc(NC(=O)c3ccc([N+](=O)[O-])cc3)cc2)ncn1`, the growth inhibition is reported as 2.78%.
`CC(Cc1ccccc1)=NNC(=O)CNC(=O)Cc1ccccc1` showed a growth inhibition of 2.62%.
For `N#Cc1nc(-c2ccc(OCc3ccccc3)cc2)oc1NCCCN1CCOCC1`, the growth inhibition was 85.2% (active).
In the case of `OCCC1CC(O)C(O)[C@]2(OCCCc3ccccc32)O1` (stereo partly drawn), the growth inhibition is reported as 4.16% and 2.75%.
`CCCCCn1c(=O)c(C(=O)NCc2ccccc2)c(O)c2ccccc21` showed a growth inhibition of 44.1%.
`N#CC(=NNc1ccc(Cl)cc1)C(=N)N1CCCCC1` showed a growth inhibition of -11.7%.
`COc1ccccc1C(=O)NCC(=O)OCC(=O)Nc1nnc(-c2ccccc2)o1` gave a growth inhibition of -1.67%.
With `N#CC(=C(O)CCl)c1nnc2n1CCCCC2` the growth inhibition was 4.05%.
Work on `CC(C)(C)c1cc(C(=O)NN=Cc2ccccn2)n[nH]1` yielded a growth inhibition of 4.75%.
In the case of `COc1ccc(CC2CN3C(=NCC3C)N2CCNC(=O)CCC2CCCCC2)cc1` (stereo not drawn), the growth inhibition is reported as -6.07% and 2.3%.
For `CCOc1ccccc1C=NNC(=O)c1nnn(-c2nonc2N)c1CN1CCCCCC1`, the growth inhibition was 2.59%.
In the case of `CSc1ccc(C2=CC(=O)CC(c3ccc(F)cc3)C2)cc1` (stereo not drawn), the growth inhibition is reported as -1.01%.
In the case of `O=c1c2ccccc2nc(/C=C/c2ccc(F)cc2)n1-c1ccccc1O`, the growth inhibition is reported as 97.9% (active).
In the case of `O=C(Nc1nnc(C2COc3ccccc3O2)o1)c1ccc(F)cc1` (stereo not drawn), the growth inhibition is reported as 90.2% (active).
`O=C(C(=NO)n1cncn1)c1ccc(Cl)cc1Cl` gave a growth inhibition of 18.1%.
In the case of `COC(=O)C1=C(c2ccc(S(C)(=O)=O)cc2)CC2CCC1N2C(=O)N1CCCC1` (stereo not drawn), the growth inhibition is reported as 2.31%.
In the case of `CCCCN1C(=N)N(C(C)CN2CCCC2CN2C(N)=NCC2Cc2ccccc2)CC1C(C)CC` (stereo not drawn), the growth inhibition is reported as 2.45%.
Work on `CCOc1ccc(-c2nnc3ccc(SC)nn23)cc1` yielded a growth inhibition of 0.868%.
Compound `COc1ccc(-c2nc(N)ncc2-c2ccc(Cl)cc2)c(O)c1` has a growth inhibition of -8.46%.
Work on `C=C(C)C(=O)Nc1cccc(C2=NOC3(C2)CC(C(N)=O)N(C(=O)c2ccccc2)C3)c1` (stereo not drawn) yielded a growth inhibition of 0.731%.
`Cc1nonc1NC(=O)CSc1nc2ccccc2cc1C#N` showed a growth inhibition of -7.53%.
`CC(=NNC(=O)C1CC1c1ccccc1)c1cccs1` (stereo not drawn) showed a growth inhibition of 3.01%.
With `COc1cccc(-c2nnc(NC(=O)c3ccc(S(=O)(=O)N(CC(C)C)CC(C)C)cc3)o2)c1` the growth inhibition was 100% (active).
`O=C(Nc1ccc2ccccc2c1)/C(=C/c1cccc(Br)c1)NC(=O)c1ccco1` showed a growth inhibition of -9.2%.
With `CC(C)CNC(=S)NC(=O)c1ccc(Cl)cc1` the growth inhibition was 91.1% (active).
Work on `COC(=O)c1ccccc1-c1ccc(C=NNc2nc(N3CCCC3)nc(N3CCCC3)n2)o1` yielded a growth inhibition of -8.43%.
In the case of `Cc1cc(SCC(=O)NN=Cc2ccc(O)c(O)c2)nc2ccccc12`, the growth inhibition is reported as -2.24%.
Compound `OCCN(Cc1ccccc1)Cc1ccc(Cl)cc1` has a growth inhibition of -6.5%.
With `Cc1cc([N+](=O)[O-])cc(C=NNC(=O)C2COc3ccccc3O2)c1O` (stereo not drawn) the growth inhibition was 9.3%.
For `COc1ccc(-c2csc3ncnc(N4CCN(S(=O)(=O)c5ccccc5C#N)CC4)c23)cc1`, the growth inhibition was 95.8% (active).
With `COC(=O)NN=Cc1cc(Br)ccc1OCc1ccccc1` the growth inhibition was 20.2%.
`Nc1nonc1C(=O)NN=Cc1ccc([N+](=O)[O-])o1` gave a growth inhibition of 70.5%.
Work on `NCCCCC(C(=O)N1CCNCC1)n1cc(CCC(=O)O)nn1` (stereo not drawn) yielded a growth inhibition of 3.28%.
Compound `CCOc1ccc(-c2c(C(=O)NN=C(C)c3ccccc3OC)nnn2-c2nonc2N)cc1` has a growth inhibition of 7.28%.
With `Cc1ccccc1N/C(SCc1ccc(Cl)cc1)=C(/C#N)C(N)=O` the growth inhibition was 84.4% (active).
Compound `Cc1ccc(O)c(-c2cc(C(=O)NCc3ccccc3)[nH]n2)c1` has a growth inhibition of 7.53%.
In the case of `COC(=O)C1=C(C(=O)OC)C2N(C)c3ccccc3[C@@]23CC(C(=O)OC)N(C(C)=O)C3=N1` (stereo partly drawn), the growth inhibition is reported as 3.76%.
`Cc1ccsc1C=NNC(=O)c1ccncc1` gave a growth inhibition of -0.727%.
In the case of `COc1ccccc1C(=O)NC(=S)Nc1ccccc1N1CCCCC1`, the growth inhibition is reported as 93.3% (active).
With `Oc1ccccc1C=NNc1cccc2cccnc12` the growth inhibition was 83% (active).
With `CCCCCCCCCCCCN1CC(=CC(=O)OCC)c2cc(C(F)(F)F)ccc2S1(=O)=O` the growth inhibition was 2.79%.
In the case of `Cc1nc2cc(NC(=O)CSc3nc4c(C)cccc4cc3C#N)ccc2s1`, the growth inhibition is reported as 96.5% (active).
`COc1ccc2c(c1OC)CN1CCc3cc4c(cc3C1C2O)OCO4` (stereo not drawn) gave a growth inhibition of 15.5%.
Work on `CC(=NNc1ccc(C(F)(F)F)cn1)c1ccncc1` yielded a growth inhibition of 1.19%.
With `COc1ccc(C(CCN(Cc2ccc(OC)c(OC)c2)C(=O)CCl)c2ccccc2)cc1` (stereo not drawn) the growth inhibition was 98% (active).
Work on `Cc1ccccc1NC(=S)NNC(=O)c1cccc(Br)c1` yielded a growth inhibition of 23.5%.
Compound `Cc1cc(C)n(C(=O)CCNC(=O)c2ccccc2Cl)n1` has a growth inhibition of -2.2%.
Compound `COc1ccc(C=NNC(=O)c2cccc3ccccc23)c(OC)c1OC` has a growth inhibition of 7.75%.
For `COc1ccc(Cl)cc1NC(=O)CN(C)C(=O)CCCc1c[nH]c2ccccc12`, the growth inhibition was 98.4% (active).
`Cc1ccc(OC(=O)c2ccccc2C(=O)OCC(F)(F)C(F)F)cc1` gave a growth inhibition of 14.2%.
`N#Cc1ccc(CSc2ncccn2)cc1` showed a growth inhibition of 7.1%.
Compound `CC(=NNC(=O)c1ccc(F)cc1)c1ccccn1` has a growth inhibition of -8.87%.
Work on `CC(C)NC(=O)CC(=O)NN=Cc1c(F)cccc1Cl` yielded a growth inhibition of -1.54%.
For `CCOC1OC(C(=O)N2CCN(Cc3ccc4c(c3)OCO4)CC2)=CC(c2cn(C(C)=O)c3ccccc23)C1CCCO` (stereo not drawn), the growth inhibition was -12.6% and 8.11%.
`C/C(C=NNc1nc(C)cc(=O)[nH]1)=C\c1ccccc1` gave a growth inhibition of -4.37%.
`COc1ccccc1NC(=S)N1CCN(c2ccc(F)cc2)CC1` showed a growth inhibition of 6.45%.
`S=c1[nH]nc(-c2cccc(Cl)c2)n1N=Cc1ccc(-c2ccccc2Br)o1` showed a growth inhibition of 27.2%.
Work on `COc1ccc(C=CC2=CCN(Cc3ccc(OC)cc3)CC2)cc1` yielded a growth inhibition of 1.66%.
For `CC(C)NC(=O)N(C)CC1Oc2ccc(NC(=O)Nc3ccc(C(F)(F)F)cc3)cc2CC(=O)N(C(C)CO)CC1C` (stereo not drawn), the growth inhibition was -1.09%.
In the case of `O=C(Nc1ncc([N+](=O)[O-])s1)C1COc2ccccc2O1` (stereo not drawn), the growth inhibition is reported as 90.5% (active).
`C/C(C=NNC(=O)c1nnn(-c2nonc2N)c1C(C)C)=C\c1ccccc1` gave a growth inhibition of -3.08%.
For `COC(=O)Cc1ccc(OCC(=O)NC2CCCC2)cc1`, the growth inhibition was 5.86%.
With `O=C(Oc1ccc(C=NNc2ccccc2)cc1)c1ccccc1` the growth inhibition was -8.03%.
For `CCN1C(=O)C2C(C1=O)C(c1ccccc1)N1C(=O)c3ccccc3NC(=O)C21` (stereo not drawn), the growth inhibition was -13.8%.
`COc1ccc(C(=O)Nc2ccccc2C(=O)NN=Cc2ccccc2OC)cc1` showed a growth inhibition of 10.4%.
`CCCCNC(=S)N(C)N=Cc1c(F)c(F)c(F)c(F)c1F` gave a growth inhibition of 4.66%.
In the case of `Cc1ccc(-c2csc(-c3c[nH]c4ccccc34)n2)cc1`, the growth inhibition is reported as 89.5% (active).
For `COc1ccc(C(=O)/C=C/c2cccnc2)c(OC)c1`, the growth inhibition was 5.58%.
For `O=C(COC(=O)c1ccc(F)cc1)NCC1COc2ccccc2O1` (stereo not drawn), the growth inhibition was -4.48%.
With `CCOC(=O)N=C(NC(=O)Nc1ccc(C(=O)OCC)cc1)OC` the growth inhibition was 0.614%.
With `Cc1csc(Nc2ccc(Cl)cc2)[n+]1-c1ccc(Cl)cc1` the growth inhibition was 94.3% (active).
For `COc1ccc(C(=O)NN=Cc2ccc(OC(=O)c3cccc4ccccc34)c([N+](=O)[O-])c2)cc1`, the growth inhibition was 96.8% (active).
With `Cc1cccc(OCC(=O)NC2CC(C)(C)NC(C)(C)C2)c1` the growth inhibition was -2.79%.
In the case of `COc1ccc2c(C)cc3nnnn3c2c1`, the growth inhibition is reported as 3.97%.
For `Cc1nnsc1C(=O)NN=Cc1ccccc1Cl`, the growth inhibition was 0.586%.
In the case of `O=C(CSc1nc2ccccc2c(=O)n1-c1ccc(F)cc1)NC1CC1`, the growth inhibition is reported as 2.6%.
With `O=c1c2ccccc2nc(/C=C/c2ccco2)n1-c1ccccc1O` the growth inhibition was 92% (active).
Work on `Cc1c(CCO)sc[n+]1CC(=O)OC12CC3CC(CC(C3)C1)C2` yielded a growth inhibition of 7.76%.
For `COc1ccc(/C=C/C(=O)c2cc(Br)ccc(=O)c2O)cc1`, the growth inhibition was 95.4% (active).
For `CC(=O)NC(Cc1ccccc1)C(=O)NC1CCN(c2ncccc2[N+](=O)[O-])CC1` (stereo not drawn), the growth inhibition was 7.02%.
For `COc1cccc(C=NNC(=O)CSCC(=O)Nc2ccccc2)c1O`, the growth inhibition was -4.58%.
Work on `CN(Cc1c(C(=O)NN=Cc2cccc(F)c2)nnn1-c1nonc1N)c1ccccc1` yielded a growth inhibition of 0.685%.
In the case of `O=C(CC(O)(C(F)(F)F)C(F)(F)F)Nc1ccc(Cl)c(Cl)c1`, the growth inhibition is reported as 100% (active).
In the case of `CON=CCC(=O)c1cnc(-c2ccc(Cl)cc2)s1`, the growth inhibition is reported as 87.5% (active).
In the case of `Cc1cccc(NC(=O)CSC(N)=O)c1C`, the growth inhibition is reported as 8.69%.
`CCC1=C2CCC3C(=O)N(C)C(=O)C3C2[C@@]2(Cc3ccccc3)C(=NCCOC)OC(=O)N2C1=O` (stereo partly drawn) showed a growth inhibition of -1.76%.
Work on `CCOC(=O)CN1C(=O)NC(c2ccco2)C(C(C)=O)=C1C` (stereo not drawn) yielded a growth inhibition of -0.836%.
Compound `CCCn1c(=O)c(C(=O)Nc2cc(C)ccn2)c(O)c2ccccc21` has a growth inhibition of 11.7%.
`Cc1ccc(O)c(-c2cc(C(=O)Nc3c(C)n(C)n(-c4ccccc4)c3=O)[nH]n2)c1` gave a growth inhibition of 2.72%.
`Cc1nn(-c2ccccc2)c(Cl)c1C=NO` showed a growth inhibition of -0.481%.
`Cn1cc(Cl)c(C(=O)NNC(=S)Nc2cccc(Cl)c2)n1` showed a growth inhibition of -5.85%.
For `COc1ccc(OC)c(C(C)NC(=S)Nc2ccc(S(=O)(=O)Nc3ncccn3)cc2)c1` (stereo not drawn), the growth inhibition was 6.82%.
